# Assay results taken from PubChem BioAssay AID720513 (Broad Institute, 2013).
# The whole screen tested about 2,100 compounds, of which about 480 (23%) were called active. About 5% were inconclusive and are not listed.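 Rule for the calls: active = fitted curve reaches 40% activation at or below the top valid concentration, in every replicate test; inconclusive = replicate tests disagree on the call; inactive = the rest, including activity in the opposite direction.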 Not all results are given here. Entries that show only a call come without a potency. Potency and affinity values are given separately.
# Test: activators raising PGC1a acetylation in cells, dose response, cell-based, cherry-picked samples, set 6 (AID 720513);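 note: cells made to overexpress flag tagged PGC1a plus GCN5 acetyltransferase by viral infection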
# Settings: U2OS PGC1a acetylation AlphaLISA, overnight, 0 = neutral, -100 = inhibitor control; series mostly up to 19.5 µM
row,SMILES,outcome
1,C[C@@H]1CN([C@@H](C)CO)C(=O)CCCn2cc(nn2)CO[C@H]1CN(C)Cc1ccc2c(c1)OCO2,inactive
2,O=C(C[C@@H]1C=C[C@@H](NC(=O)CN2CCOCC2)[C@H](CO)O1)NC1CCCCC1,inactive
3,CSc1nc(SC)c2c3c(oc2n1)COC(C)(C)C3,inactive
4,COCC#Cc1ccc2c(c1)O[C@H](CN(C)C(=O)CN(C)C)[C@@H](C)CN([C@@H](C)CO)S2(=O)=O,inactive
5,CCC(=O)N1CCc2cc(OC)c(OC)cc2C1COc1ccc(C(=O)OC)cc1 (stereo unspecified),inactive
6,CCC(=O)N(C)C[C@@H]1Oc2ncc(C#CCc3ccccc3)cc2C(=O)N([C@H](C)CO)C[C@@H]1C,inactive
7,C[C@H]1CN([C@@H](C)CO)C(=O)c2cccc(NC(=O)c3nc4ccccc4s3)c2O[C@H]1CN(C)Cc1ccc(C(=O)Nc2ccccc2N)cc1,inactive
8,C[C@@H]1CN([C@H](C)CO)C(=O)c2cccc(NC(=O)c3nc4ccccc4s3)c2O[C@@H]1CN(C)CC1CCCCC1,inactive
9,CN(c1ccccc1)S(=O)(=O)c1ccc(Cl)nc1,inactive
10,O=C(/C=C/c1ccccc1)CC(O)(c1ccccc1)C(F)(F)F (stereo unspecified),inactive
11,CCN(CC)S(=O)(=O)c1ccc(C(=O)N(c2ccccc2)C2C=CS(=O)(=O)C2)cc1 (stereo unspecified),inactive
12,CNC[C@@H](CC1CCCCC1)NC[C@H](CC(C)C)NCCc1cccc(C(F)(F)F)c1,inactive
13,Cc1cc(NS(=O)(=O)c2ccc(NC(=O)COc3c(C)cc(Br)cc3C)cc2)no1,inactive
14,CCN(CC(=O)NCc1ccc(Cl)cc1)C(=O)CSCC(=O)Nc1ccc(C)cc1,inactive
15,Cc1nnc2sc(-c3ccc(NC(=O)c4ccc(-c5ccc(Cl)cc5Cl)o4)cc3)nn12,inactive
16,CCC(=O)NCc1c(C)c(C)n(Cc2ccccc2)c1-n1cccc1,inactive
17,Cc1ccc(S(=O)(=O)OCCC2=CC(=O)CCN2Cc2ccccc2)cc1,inactive
18,Cc1ccc(S(=O)(=O)N2CCCCC2C(=O)O)cc1 (stereo unspecified),inactive
19,COc1ccc(S(=O)(=O)N2CCCCN3[C@@H](CO)[C@@H](c4ccc(C5=CCCCC5)cc4)[C@@H]3C2)cc1,inactive
20,CN(C)CC(=O)N[C@H]1CC[C@H](CCNC(=O)Nc2ccc(Cl)cc2)O[C@H]1CO,inactive
21,CCCc1nnc(NC(=O)CN2CCOCC2)s1,inactive
22,CCOC(=O)N1CCN(C(=O)c2cc(S(=O)(=O)N3CCCC3)cn2C)CC1,inactive
23,CNC[C@@H]1Oc2cc(C#CCC3CCCC3)ccc2S(=O)(=O)N([C@H](C)CO)C[C@H]1C,inactive
24,COc1ccc(COc2cc(-c3cccc(OC)c3)nc3ccc(NC(=O)c4cccnc4)cc23)cc1,inactive

row,SMILES,outcome
1,O=C(N/N=C/C=C\c1ccccc1[N+](=O)[O-])c1cccnc1,inactive
2,COc1ccc(-c2noc(CCC(=O)N3CCN(c4cccc(C)c4C)CC3)n2)cc1,inactive
3,CC(=O)N1N=C(c2ccco2)CC1c1ccco1 (stereo unspecified),inactive
4,CCC1SC2=NC(C)=C(C(=O)OC)C(c3cccs3)N2C1=O (stereo unspecified),inactive
5,COc1ccc(S(=O)(=O)N[C@@H]2CC[C@H](CCNC(=O)c3ccccc3F)O[C@H]2CO)cc1,inactive
6,O=c1c(Cl)c(Cl)cnn1Cc1nnc(-c2ccc(Cl)cc2)o1,inactive
7,CCC(=O)N(C)C[C@@H]1Oc2cc(C#Cc3cccnc3)ccc2S(=O)(=O)N([C@H](C)CO)C[C@H]1C,inactive
8,C=CCc1ccc(OCCCCNC(C)CC)c(OC)c1 (stereo unspecified),inactive
9,O=C1CN(C(=O)Cn2ncc(Cl)c(Cl)c2=O)c2ccccc2N1,inactive
10,CSCC(O)Cn1[nH]c(=O)c2cc(Cl)c(Cl)cc2c1=O (stereo unspecified),inactive
11,Cc1cc(S(=O)(=O)NC(C)C)ccc1OCC(=O)Nc1ccc2c(c1)OCCO2,inactive
12,O=C(/C=C/c1ccccc1)CC(O)(c1ccccc1)C(F)(F)C(F)F (stereo unspecified),inactive
13,Cc1ccc(C2CC2c2n[nH]c(=S)n2-c2ccc(Cl)cc2)cc1 (stereo unspecified),inactive
14,CCCNC(=O)c1nnsc1S(=O)c1ccc(Cl)cc1 (stereo unspecified),inactive
15,O=C(Nc1ccccc1)c1nnsc1S(=O)c1ccc(Cl)cc1 (stereo unspecified),inactive
16,Cc1ccc(-n2nc3ccc(N)cc3n2)cc1,inactive
17,CCC(=O)N(C)C[C@@H]1Oc2ncc(-c3ccc(C(=O)N(C)C)cc3)cc2C(=O)N([C@H](C)CO)C[C@@H]1C,inactive
18,COc1ccc(OCC(=O)NNC(=O)c2c(-c3ccccc3Cl)noc2C)cc1,inactive
19,CSc1n[nH]c(NC(=O)c2c(-c3c(Cl)cccc3Cl)noc2C)n1,inactive
20,O=C(O)COc1ccc(/C=C2/SC(=S)N(Cc3ccccc3)C2=O)cc1,inactive
21,CNC[C@@H](Cc1ccccc1)NC[C@@H](CC1CCCCC1)NCCCc1ccccc1,inactive
22,CCOC(=O)C1CCN(Cc2ccc(O)c3ncccc23)CC1,inactive
23,Cc1cccc(NS(=O)(=O)c2cccc(C(=O)NCC(c3ccco3)N3CCCCC3)c2)c1 (stereo unspecified),inactive
24,COc1ccc(C(=O)C(CN2CCCC2)c2ccccc2)cc1 (stereo unspecified),inactive

row,SMILES,outcome
1,CC(C)c1ccc(S(=O)(=O)N(C)C2(C)CCS(=O)(=O)C2)cc1 (stereo unspecified),inactive
2,CCCOc1cccc(C(=O)Nc2cc(NC(=O)c3ccco3)ccc2OC)c1,inactive
3,CN(C)S(=O)(=O)N1CCC(Cc2ccccc2)CC1,inactive
4,CCCCNC(=O)c1ccc(CS(=O)(=O)c2ccccc2OC)o1,inactive
5,O=C(Nc1ccc(F)cc1)N1CC(=O)N2[C@@H](CO)[C@@H](c3ccc(-c4ccccc4)cc3)[C@@H]2C1,inactive
6,CC(C)c1ccc(CNc2ccc([N+](=O)[O-])cn2)cc1,inactive
7,COc1ccc(-c2ccc(OC)cc2C(=O)O)cc1,inactive
8,Cc1nc(NCCc2ccccc2)c2nnn(Cc3ccccc3Cl)c2n1,inactive
9,CSc1ncccc1C(=O)N1CCN(C(=O)c2ccccc2)CC1,inactive
10,O=C(NC1CCCCCCC1O)c1ccccc1 (stereo unspecified),inactive
11,CO[C@@H]1CN(C)C(=O)c2cc(NC(C)=O)ccc2OC[C@@H](C)N(Cc2ccccc2C(=O)O)C[C@@H]1C,inactive
12,Cc1cc(SCC(=O)NC(=O)NCc2ccco2)nc2ccccc12,inactive
13,C=CCn1c(SCC(=O)NCc2ccccc2)nnc1-c1ccccc1O,inactive
14,COc1ccccc1/C=C/c1nc2ccc(OC(C)=O)cc2c(=O)o1,inactive
15,COc1ccc(OC)c(Nc2ccc(C(=O)O)cc2[N+](=O)[O-])c1,inactive
16,C[C@@H]1CN([C@@H](C)CO)C(=O)c2cc(NC(=O)c3ccncc3)ccc2O[C@@H](C)CCCCO[C@@H]1CN(C)Cc1ccncc1,inactive
17,CC(=O)Cc1nsc(NC(=O)c2cccc(F)c2)n1,inactive
18,CCCN1CCN(S(=O)(=O)c2ccc3c(c2)CC(C)N3C(=O)C2CC2)CC1 (stereo unspecified),inactive
19,c1ccc2c(-c3nn4nnnc4c4ccccc34)cccc2c1,inactive
20,COCCCNC(=O)c1ccc(CSCc2ccc(C)cc2)o1,inactive
21,COc1cccc(NC(=O)N(C)C[C@@H]2OCc3ccccc3-c3c(n(C)c4ccccc34)C(=O)N([C@@H](C)CO)C[C@H]2C)c1,inactive
22,C[C@@H]1CN([C@H](C)CO)C(=O)c2cc(NC(=O)Cc3cn(C)c4ccccc34)ccc2O[C@@H]1CN(C)C(=O)Nc1ccccc1,inactive
23,COc1ccc(-c2cnc3c(c2)C(=O)N([C@H](C)CO)C[C@@H](C)[C@@H](CN(C)C(=O)Nc2c(C)noc2C)O3)cc1,inactive
24,O=C(C[C@@H]1CC[C@@H]2[C@H](COC[C@@H](O)CN2S(=O)(=O)c2ccc(Cl)cc2)O1)N[C@@H]1CCN(Cc2ccccc2)C1,inactive

row,SMILES,outcome
1,CC(Nc1ccccc1)c1cc(Cl)ccc1O (stereo unspecified),inactive
2,O=C(c1ccc(N2CCCC2=O)cc1)N1CCCCCC1,inactive
3,CO[C@H]1CN(C)C(=O)c2ccc(NC(=O)C3CCOCC3)cc2OC[C@@H](C)N(C)C[C@@H]1C,inactive
4,Cc1cc(F)cc(-c2cc(C(=O)NCc3ccccc3)[nH]n2)c1,inactive
5,COc1cc(NC(=O)CCN2CCN(C)CC2)cc(OC)c1,inactive
6,O=C(CCN1C(=O)/C(=C/c2ccccc2)SC1=S)NCCCN1CCOCC1,inactive
7,O=C1/C(=C\c2ccco2)SC(=S)N1Cc1ccccc1,inactive
8,CC(/C=C1\SC(=O)N(CCCC(=O)O)C1=O)=C\c1ccccc1,inactive
9,CCOc1c(Br)cc(/C=C2/SC(=O)N(CC(=O)N3CCCC3)C2=O)cc1OC,inactive
10,O=S(=O)(NCCSc1ccc(Cl)cc1)c1ccc(F)cc1,inactive
11,Cc1ccc(-c2ccc3c(c2)O[C@@H](CN(C)C(=O)C2CCCCC2)[C@H](C)CN([C@H](C)CO)S3(=O)=O)cc1,inactive
12,COc1ccc(NC(=O)N[C@H]2CC[C@H](CCn3cc(-c4ccccc4F)nn3)O[C@@H]2CO)cc1,inactive
13,O=C(O)c1cccn1Cc1ccccc1F,inactive
14,Cc1c(CNCCc2ccc(Cl)cc2)c(C(=O)O)c(C)n1-c1ccccc1,inactive
15,C[C@@H]1CCCCO[C@H](CN(C)Cc2ccc(C(F)(F)F)cc2)[C@H](C)CN([C@H](C)CO)C(=O)c2cc(NC(=O)Cc3ccccc3)ccc2O1,inactive
16,CC(C)NC(=O)c1c(O)c2ccccc2[nH]c1=O,inactive
17,COc1ccc(S(=O)(=O)N(C)C[C@@H]2Oc3ccc(NS(=O)(=O)c4cn(C)cn4)cc3C(=O)N([C@H](C)CO)C[C@@H]2C)cc1,inactive
18,Cc1cc(NS(=O)(=O)c2ccc(NC(=O)CCCOc3ccccc3)cc2)no1,inactive
19,CCOc1ccc(S(=O)(=O)/N=C(/Nc2ccc(C(C)=O)cc2)c2ccccc2)cc1,inactive
20,NC(=NC(=O)c1ccccc1)N1CCOCC1,inactive
21,Cc1ccccc1Nc1ncnc2c1cnn2-c1ccccc1,inactive
22,O=C(c1ccc(F)cc1)N(C(=O)c1ccc(F)cc1)c1ncccn1,inactive
23,O=S(=O)(c1ccc(Br)cc1)n1ccc2ccccc21,inactive
24,COC(=O)Nc1ccc(S(=O)(=O)N(CCO)CC(F)(F)C(F)F)cc1,inactive
